AmpC inh no detg – inhibitors of E. coli AmpC beta-lactamase without detergent; P00811; AmpC nitrocefin hydrolysis, absorbance 480 nm, 0.0001% Triton; Potency, µM (top dose mostly 57.1 µM), actives largely listed as inhibitors; 330,000 tested, 0.52% active; AID 485341; note: nearly all actives have a fitted effect of over 20% in size
Target sequence (P00811 whole entry, looked up): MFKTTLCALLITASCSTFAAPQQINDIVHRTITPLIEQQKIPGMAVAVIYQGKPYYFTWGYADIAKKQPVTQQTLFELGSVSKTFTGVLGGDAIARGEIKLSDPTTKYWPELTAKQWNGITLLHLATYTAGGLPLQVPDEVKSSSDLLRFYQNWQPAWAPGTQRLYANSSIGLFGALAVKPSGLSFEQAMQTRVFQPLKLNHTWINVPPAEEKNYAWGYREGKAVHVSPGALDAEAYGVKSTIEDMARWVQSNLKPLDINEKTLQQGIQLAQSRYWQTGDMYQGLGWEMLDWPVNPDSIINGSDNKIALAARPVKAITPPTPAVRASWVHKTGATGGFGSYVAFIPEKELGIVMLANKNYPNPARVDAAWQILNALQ
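20 mM phosphate pH 7.0 + 0.01% (detergent screen) or 0.0001% Triton X-100; 5.3 nM AmpC reagent; cpd preinc 15 min RT; nitrocefin (800 uM stock) to start; A480 q20 s × 4 min; Activity was normalised to no-enzyme and no-compound control wells.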
AmpC detergent – inhibitors of E. coli AmpC beta-lactamase with detergent. Potency, µM (highest dose often 114 µM), most hits filed as inhibitors. 370,000 tested, 0.041% active. AmpC hydrolysis of nitrocefin, absorbance 480 nm, 0.01% Triton. P00811. AID 485294; note: nearly all actives have a fitted effect of over 25% in size
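20 mM phosphate pH 7.0 + 0.01% (detergent screen) or 0.0001% Triton X-100; 5.3 nM AmpC reagent; cpd preinc 15 min RT; nitrocefin (800 uM stock) to start; A480 q20 s × 4 min; Activity was normalised to no-enzyme and no-compound control wells.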
Vaccinia Venus – vaccinia inhibition (Venus reporter) | Vaccinia virus Venus reporter expression, fluorescence | Potency, µM (series often up to 36.5 µM), most hits filed as inhibitors | 330,000 tested, 0.46% active; calls by dose curve; tested in A549 cells; note: nearly all actives have a fitted effect of over 30% in size
VACV mCherry inh – inhibitors of vaccinia virus infection (mCherry reporter signal); Potency, µM (series often up to 36.5 µM), usual class: inhibitors; Vaccinia virus mCherry reporter infection, fluorescence; 310,000 tested, 0.63% active; calls by dose curve; tested in A549 cells; note: nearly all actives have a fitted effect of over 35% in size
Hits are given with their value; n = inactive; u = inconclusive; x = not tested or not shown; ! = a repeat was not active. This is a sample that favours compounds with a hit; in the whole collection about 1.1% have one here. Unless noted, calls come from the whole dose curve; as a rule, active = well fitted curve in the direction sought with a large enough effect; inconclusive = small, poorly fitted or top-dose-only effect, or another doubt; inactive = no such curve, though single readings can be large; an effect the other way counts as inactive or inconclusive.

SMILES | AmpC inh no detg | AmpC detergent | Vaccinia Venus | VACV mCherry inh
OCCCCNCc1ccc(OCc2ccc(Cl)cc2Cl)cc1 | n | n | u | 28.2µM
COc1ccc(N2CCN(C(=O)c3cc(NC(C)=O)c4c(c3)ncn4CCc3ccccn3)CC2)cc1 | x | x | n | n
Cc1[nH]c2ccc(C(=O)O)cc2c1C | n | n | n | u
CC(C)Oc1cccc(C(=O)NC(=S)Nc2cccc(NC(=O)c3ccccc3Cl)c2)c1 | 3.16µM | n | n | n
CC1CCC/C=C/C(=O)c2c(O)cc(O)cc2CC(=O)O1 (stereo not drawn) | n | n | u | 7.08µM
Oc1c(Cl)cc(Cl)cc1/C=C/c1ccc2cccc(O)c2n1 | n | n | n | 2.51µM
C[C@@H]1CN([C@H](C)CO)C(=O)c2cc(Br)cnc2O[C@H]1CN(C)C(=O)Cc1ccccc1 | x | x | n | n
CCN(CC)C(=O)c1ccc2nc3ccccc3nc2c1 | n | n | u | 2.24µM
O=C(Cn1c(=O)oc2cc(S(=O)(=O)N3CCCC3)ccc21)N1CCN(c2ccccn2)CC1 | 7.94µM | u | n | n
O=C1NC(=O)N(CCc2ccc(F)cc2)C(=O)/C1=C\C=C\c1ccccc1 | 3.55µM | n | n | n
Cc1cc(N2C(=O)CC(N3CCN(c4ccc(C(=O)c5cccs5)cc4)CC3)C2=O)no1 (stereo not drawn) | 0.501µM | n | n | x
CCOC(=O)[C@]12Cc3cc4c(cc3[C@H]1N(Cc1ccccc1)C(=O)c1ccccc12)OCO4 | x | x | u | 11.2µM!
Cc1ccccc1CN1CCc2nnc(C(C)NC(=O)C3CCN(C)CC3)n2CC1 (stereo not drawn) | x | x | n | n
CC(=O)c1ccc(F)c(-c2cc(C)cc3c2OC(CNC(=O)C(C)n2nc(C)cc2C)C3)c1 (stereo not drawn) | x | x | n | n
CCN(CC)C(=O)c1ccc2nc(-c3ccccc3)c(-c3ccccc3)nc2c1 | n | n | n | n
Cn1cccc1C(=O)NC(=O)CSc1nc2ccccc2s1 | 15.8µM | n | n | n
Cc1ccc(NC(=O)C2=CC(c3ccc4c(c3)OCO4)=NS(=O)(=O)N2C)cc1 | x | n | n | n
Cc1occc1C(=O)Nc1cccc(-c2nc(CNC(=O)c3cc(-c4ccccc4)n[nH]3)c(C)o2)c1 | x | x | n | n
Cc1ccc(O)c(C(=O)CC(=O)c2cccc(F)c2)c1 | 20µM | n | n | n
N#CC1=C(N)Oc2cc(O)c(C=Nc3ccccc3)cc2C1c1ccccc1 (stereo not drawn) | n | n | n | n
Cc1ccc(C(=O)c2c3ccc([N+](=O)[O-])cc3[n+]([O-])n2CCCN)cc1 | n | n | 14.1µM | u
CC(=O)c1cccc(NC(=O)C2=CC(c3ccc4c(c3)OCO4)=NS(=O)(=O)N2C)c1 | 10µM | n | n | n
CCOC(=O)C1CCN(c2cc(=O)n(-c3ccc(OC)cc3)c(=O)[nH]2)CC1 | 3.55µM | u | n | n
C[C@H](CO)N1C[C@H](C)[C@H](CN(C)C(=O)Cc2ccncc2)Oc2ncc(Br)cc2C1=O | x | x | 8.91µM | u
COc1ccc(-c2nc(C#N)c(N3CCCCCC3)o2)cc1 | 7.08µM | n | n | n
SMILES | AmpC inh no detg | AmpC detergent | Vaccinia Venus | VACV mCherry inh
CC(C)CC(N)c1csc(NC(=O)c2cc(C(C)(C)C)nn2Cc2ccccc2)n1 (stereo not drawn) | x | x | 12.6µM | 11.2µM
Cc1cccc2cc(CN(CC3CCCO3)C(=O)C3CC3)c(N(C)C)nc12 (stereo not drawn) | x | x | n | n
Cc1ccc(N=Cc2cc3c(cc2O)OC(N)=C(C#N)C3c2ccccc2)cc1 (stereo not drawn) | 20µM | n | n | n
Cc1cc(C)c2sc(NNC(=O)c3ccc(S(=O)(=O)N4CCc5ccccc5C4)cc3)nc2c1 | 3.55µM | n | 7.94µM | 4.47µM
C[C@H]1CCC[C@@H](O)CCC/C=C/c2cc(O)cc(O)c2C(=O)O1 | n | n | u | u
NC[C@@H]1CC[C@@H](N)[C@@H](O[C@H]2[C@H](O)[C@@H](O[C@H]3O[C@H](CO)[C@@H](O)[C@H](N)[C@H]3O)[C@H](N)C[C@@H]2N)O1 | x | x | n | n
O=C(NCC(=O)N(c1ccc(F)cc1)C(C(=O)NC1CCCCC1)c1cccnc1)c1ccco1 (stereo not drawn) | n | n | n | n
CCc1ccc(NC(=O)CSc2nnc(-c3ccccc3)n2CC)cc1 | x | x | n | n
COc1ccc(N(C(=O)CCl)C(C(=O)NC2CCCCC2)c2cccnc2)cc1 (stereo not drawn) | n | n | 2.82µM | 11.2µM
O=C(NCc1ccccn1)c1cnn(-c2nccc(-c3cc4ccccc4o3)n2)c1C1CC1 | x | x | n | n
Cc1cc(C)c2nc(NNC(=O)c3ccc(S(=O)(=O)N4CCc5ccccc5C4)cc3)sc2c1 | n | n | u | 15.8µM
Cc1cc(C)c2sc(N(CCCN(C)C)C(=O)c3ccc(S(=O)(=O)N4CCc5ccccc5C4)cc3)nc2c1 | n | n | x | x
COc1cc(C)c(CN2C[C@H](Sc3ccccn3)C[C@H]2C(=O)N(C)C)cc1C | x | x | n | n
COc1ccc(-c2nc(C#N)c(N3CCCCC3)o2)cc1 | n | n | n | n
O=C(NCc1ccncc1)c1cnn(-c2nccc(-c3cccs3)n2)c1C1CC1 | x | x | n | n
CCCS(=O)(=O)NCc1c(C)ncc2c1CCN(C(=O)/C=C/c1cccc(Cl)c1)C2 | x | x | n | n
CC(C)CC(=O)NC(=S)Nc1cccc(NC(=O)c2ccccc2Cl)c1 | n | n | x | x
CCc1nnc(NC(=O)c2ccc(S(=O)(=O)N3CCc4ccccc4C3)cc2)s1 | n | n | n | n
Cc1nc2ccccc2c(N)c1C(=O)/C=C/c1ccccc1 | n | n | u | 15.8µM
Nc1cc([N+](=O)[O-])ccc1Nc1ccc(O)cc1 | 31.6µM | n | n | n
O=C(c1ccc(N2CCN(C3CC(=O)N(Cc4cccs4)C3=O)CC2)cc1)c1cccnc1 (stereo not drawn) | n | n | n | n
COc1ccccc1Nc1c2c(nc3ccc(NC(=O)c4cccc(F)c4)cc13)CCCC2 | x | n | u | 11.2µM
COc1ccccc1Nc1c2c(nc3ccc(NC(=O)/C=C/c4cccc(OC)c4OC)cc13)CCCC2 | x | n | u | u
O=C(NC1CCCCC1)C(c1cccnc1)N(C(=O)CCl)c1ccc(F)cc1 (stereo not drawn) | n | n | u | 7.94µM
Cc1ccc2nc(-c3ccc(NC(=O)Cc4cccs4)cc3)[nH]c2c1 | n | u | 12.6µM | u
SMILES | AmpC inh no detg | AmpC detergent | Vaccinia Venus | VACV mCherry inh
COc1ccc(NC(=O)c2cc(S(=O)(=O)Nc3ccc(OC)cc3)cs2)cc1 | 11.2µM | n | x | x
CC(=O)c1c(C)nc2ccccc2c1N | n | u | n | x
CCc1ccccc1N(C(=O)CNC(=O)c1ccco1)C(C(=O)NC1CCCC1)c1cccnc1 (stereo not drawn) | n | n | n | n
CCOC(=O)[C@]12Cc3cc(Cl)ccc3[C@H]1N(Cc1ccccc1)C(=O)c1ccccc12 | x | x | n | u
CCCc1c(C)[nH]c2ccc(C(=O)O)cc2c1=S | n | 39.8µM | n | n
O=C(NC1CCCCC1)C(c1cccnc1)N(C(=O)CCl)c1ccccc1Cl (stereo not drawn) | n | n | 10µM | u
COc1ccc(C(C(=O)NC2CCCCC2)N(C(=O)CCl)c2ccc(OC)cc2)cc1 (stereo not drawn) | n | n | n | n

High-throughput results deposited in PubChem BioAssay by National Center for Advancing Translational Sciences (NCATS).
